Measured values from PubChem BioAssay AID1159580 (chemical genetic matrix, 2015).
About 2,000 (36%) of roughly 5,500 compounds were called active. About 18% were inconclusive and are not listed. Cut-off read from the data, not from the text of the source: active = normalized growth mostly below about 0.91 (no sharp cut-off); inconclusive = no clear call, values can overlap the other calls; inactive = mostly above about 0.92. Some of the results follow.

Assay: chemical genetic growth profiling, strain panel (AID 1159580);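 note: tested at 20 µM; growth read once vehicle control cultures reached saturation at 30 °C; 1 = growth at the plate median or of vehicle wells; lower values mean less growth of the strain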
Settings: S. cerevisiae deletion strains, growth OD
[1] = locus YBL105C, strain PKC1, hits give low values
[2] = locus YBR135W, strain CKS1, hits give low values
[3] = locus YBR136W, strain MEC1, hits give low values
[4] = locus YBR160W, strain CDC28, hits give low values
[5] = locus YDL017W, strain CDC7, hits give low values
[6] = locus YDL028C, strain MPS1, hits give low values
[7] = locus YDL108W, strain KIN28, hits give low values
[8] = locus YDL214C, strain PRR2, hits give low values
[9] = locus YDR052C, strain DBF4, hits give low values
[10] = locus YDR226W, strain ADK1, hits give low values
[11] = locus YDR477W, strain SNF1, hits give low values
[12] = locus YER123W, strain YCK3, hits give low values
[13] = locus YER133W, strain GLC7, hits give low values
[14] = locus YFR003C, strain YPI1, hits give low values
[15] = locus YFR019W, strain FAB1, hits give low values
[16] = locus YFR028C, strain CDC14, hits give low values
[17] = locus YGR040W, strain KSS1, hits give low values
[18] = locus YGR052W, strain FMP48, hits give low values
[19] = locus YGR092W, strain DBF2, hits give low values
[20] = locus YHR030C, strain SLT2, hits give low values
[21] = locus YHR079C, strain IRE1, hits give low values
[22] = locus YHR082C, strain KSP1, hits give low values
[23] = locus YHR205W, strain SCH9, hits give low values
[24] = locus YIL147C, strain SLN1, hits give low values
[25] = locus YJL095W, strain BCK1, hits give low values
[26] = locus YJL128C, strain PBS2, hits give low values
[27] = locus YJL157C, strain FAR1, hits give low values
[28] = locus YJR016C, strain ILV3, hits give low values
[29] = locus YJR066W, strain TOR1 (second series), hits give low values
[30] = locus YJR066W, strain TOR1, hits give low values
[31] = locus YKL048C, strain ELM1, hits give low values
[32] = locus YKL067W, strain YNK1, hits give low values
[33] = locus YKL101W, strain HSL1, hits give low values
[34] = locus YKL203C, strain TOR2, hits give low values
[35] = locus YLR113W, strain HOG1, hits give low values
[36] = locus YLR133W, strain CKI1, hits give low values
[37] = locus YLR403W, strain SFP1, hits give low values
[38] = locus YML070W, strain DAK1, hits give low values
[39] = locus YMR205C, strain PFK2 (second series), hits give low values
[40] = locus YNL006W, strain LST8, hits give low values
[41] = locus YNL020C, strain ARK1, hits give low values
[42] = locus YNL183C, strain NPR1, hits give low values
[43] = locus YNL207W, strain RIO2, hits give low values
[44] = locus YNL307C, strain MCK1 (second series), hits give low values
[45] = locus YOL136C, strain PFK27, hits give low values
[46] = locus YOR061W, strain CKA2, hits give low values
[47] = locus YOR119C, strain RIO1, hits give low values
[48] = locus YOR231W, strain MKK1, hits give low values
[49] = locus YPL031C, strain PHO85, hits give low values
[50] = locus YPL153C, strain RAD53, hits give low values
[51] = locus YPL204W, strain HRR25, hits give low values
[52] = locus YPL209C, strain IPL1, hits give low values
[53] = locus YPL256C, strain CLN2, hits give low values
[54] = locus YPR106W, strain ISR1, hits give low values
[55] = locus YPR111W, strain DBF20, hits give low values
[56] = strain NNK1, hits give low values

Measured: normalized growth

COCc1nc2c([nH]1)c(=O)n(C)c(=O)n2CC(C)C
inactive: locus YAL040C, strain CLN3, hits give low values 0.991 | locus YCL061C, strain MRC1 (second series), hits give low values 1 | locus YDR150W, strain NUM1, hits give low values 1 | locus YDR363W, strain ESC2, hits give low values 0.997 | locus YER002W, strain NOP16, hits give low values 1.02 | locus YGR078C, strain PAC10, hits give low values 1.01 | locus YGR229C, strain SMI1, hits give low values 0.993 | locus YJR075W, strain HOC1, hits give low values 0.994 | locus YNL153C, strain GIM3, hits give low values 1.01 | locus YNL175C, strain NOP13, hits give low values 0.999 | locus YNL197C, strain WHI3, hits give low values 1.01 | locus YNL224C, strain SQS1, hits give low values 1 | locus YOR083W, strain WHI5 (second series), hits give low values 1.01 | locus YPL241C, strain CIN2, hits give low values 1.01

Cc1ccc(Sc2c(Sc3ccc(C)cc3)c(=O)c2=O)cc1
inactive: locus YAR019C, strain CDC15, hits give low values 0.898 | [1] 0.982 | [2] 0.961 | [3] 0.968 | [4] 0.958 | [5] 0.971 | [6] 0.961 | locus YDL101C, strain DUN1, hits give low values 0.915 | [7] 0.964 | locus YDL132W, strain cdc53, hits give low values 0.936 | [9] 0.974 | [10] 0.968 | locus YFL009W, strain cdc4, hits give low values 0.946 | [14] 0.969 | [16] 0.958 | [24] 0.964 | [26] 0.949 | [28] 0.976 | locus YKL193C, strain SDS22, hits give low values 0.948 | locus YMR001C, strain CDC5, hits give low values 0.952 | locus YMR277W, strain FCP1, hits give low values 0.882 | [40] 0.949 | locus YNL161W, strain CBK1, hits give low values 0.966 | [43] 0.973 | locus YOR329C, strain SCD5, hits give low values 0.978 | [52] 0.965 | locus YPR025C, strain CCL1, hits give low values 0.957 | [54] 0.967 | [55] 0.952 | [56] 0.963 | strain TSCII, hits give low values 0.914
active: [8] 0.184 | [11] 0.226 | [12] 0.14 | [13] 0.237 | [15] 0.128 | [17] 0.285 | [18] 0.228 | [19] 0.427 | [20] 0.132 | [21] 0.171 | [22] 0.155 | [23] 0.0561 | [25] 0.172 | [27] 0.168 | [29] 0.135 | [30] 0.129 | [31] 0.599 | [32] 0.287 | [33] 0.447 | [34] 0.551 | [35] 0.186 | [36] 0.267 | [37] 0.161 | [38] 0.135 | [39] 0.486 | [41] 0.319 | [42] 0.173 | [44] 0.267 | [45] 0.118 | [46] 0.427 | [47] 0.636 | [48] 0.224 | [49] 0.144 | [50] 0.178 | [51] 0.197 | [53] 0.172

O=c1c(Sc2ccc(Cl)cc2)c(Sc2ccc(Cl)cc2)c1=O
active: [8] 0.104 | [11] 0.136 | [12] 0.0987 | [13] 0.108 | [15] 0.091 | [17] 0.158 | [18] 0.135 | [19] 0.386 | [20] 0.128 | [21] 0.113 | [22] 0.128 | [23] 0.121 | [25] 0.128 | [27] 0.0972 | [29] 0.0937 | [30] 0.124 | [31] 0.6 | [32] 0.115 | [33] 0.39 | [34] 0.432 | [35] 0.175 | [36] 0.147 | [37] 0.154 | [38] 0.0995 | [39] 0.241 | [40] 0.45 | [41] 0.196 | [42] 0.114 | [44] 0.261 | [45] 0.0906 | [46] 0.266 | [47] 0.485 | [48] 0.142 | [49] 0.103 | [50] 0.104 | [51] 0.109 | [53] 0.154
inactive: [1] 0.984 | [2] 0.961 | [3] 0.978 | [4] 0.973 | [5] 0.985 | [6] 0.973 | [7] 0.967 | [9] 0.977 | [10] 0.971 | [14] 0.979 | [16] 0.968 | [24] 0.971 | [26] 0.971 | [28] 0.974 | [43] 0.973 | [52] 0.985 | [54] 0.978 | [55] 0.962 | [56] 0.98
